Results from PubChem BioAssay (NCATS).
Unmarked numbers belong to inactive results. Inconclusive results are not listed. Calls of active or inactive are those of the source. Unless noted, calls come from the whole dose curve; as a rule, active = well fitted curve in either direction with a large enough effect (not every such curve was filed as active); inconclusive = small, poorly fitted or top-dose-only effect, or another doubt; inactive = flat fitted curve, though single readings scatter.

Key:
[1] = biological target: Lysosomal acid glucosylceramidase (Homo sapiens) (UniProt P04062); test: Glucocerebrosidase-p2 (AID 348; in the data active = potency below about 10 µM; note: potency is the fitted concentration of half-maximal effect); details: purified GBA, blue fluorogenic substrate, 40 min
Method in brief: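 Normal human glucocerebrosidase (0.2 nM) with blue fluorogenic substrate (80 uM final) in citrate/phosphate pH 5.9 with 10mM sodium taurocholate, 0.01% tween-20; 40 min RT, NaOH/glycine stop; fluorescence Ex 365/Em 440; AC50 from a titration from 0.6 nM upwards.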

[2] = AP1 Signaling Pathway (AID 357); details: ME-180 AP-1-bla reporter, EGF-induced, beta-lactamase ratio, 5 h; at 7.69 µM (top of the series) unless noted; note: % is set by controls: 0 for no effect and ±100 for the full control effect
Method in brief: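 AP-1-bla ME-180 cells with beta-lactamase reporter under AP-1 response element, stimulated with EC50 EGF; compounds titrated, 5 hours at 37 degrees Celsius. CCF4 read at 460/530 nm ratio; positive and negative modulators judged by AC50.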

[3] = biological target: Cytochrome P450 1A2 (Homo sapiens) (UniProt P05177); test: p450-cyp1a2 (AID 410; calls by dose curve; note: potency is the fitted concentration of half-maximal effect;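 for activity change, negative = inhibition: -100% = full effect of reference inhibitor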); details: recombinant CYP1A2, luciferin-ME demethylation, luminescence; series mostly up to 11.4 µM
Method in brief: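 Read-out is luminescence from luciferin produced by CYP1A2 demethylation of Luciferin-ME (100uM, at Km). Detection reagent stopped the 60 min NADPH-dependent reaction; signals were normalized to 57 uM furafylline.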

[4] = NFAT Signaling Pathway (AID 444); details: Jurkat NFAT-bla M1, carbachol, beta-lactamase ratio, 5 h; at 7.69 µM (top of the series) unless noted;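 note: carbachol stimulus at about its EC50 of 1 µM final; % is set by controls: 0 for no effect and ±100 for the full control effect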
Method in brief: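 Jurkat cells with NFAT-driven β-lactamase reporter and co-expressed M1 receptor, stimulated with carbachol (final 1 uM, ~EC50), compound titration, 5 h at 37 °C. CCF4 loaded 1 h at RT; 460/530 nm ratio gave %activity and AC50.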

[5] = Stat Signaling Pathway (AID 446); details: ME-180 SIE beta-lactamase reporter, IL-6 stimulated, 5 h; at 7.69 µM (top of the series) unless noted;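 note: ME-180 cervical cancer cells given 40 pM IL-6 alongside compound; SIE-controlled beta-lactamase reporter measured as 460/530 nm FRET emission ratio; % is set by controls: 0 for no effect and ±100 for the full control effect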
Method in brief: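 Compound effects on IL-6-induced STAT reporter activity were measured in ME-180 cells. After overnight culture, cells were co-treated with 40 pM IL-6 for 5 hrs before beta-lactamase substrate loading at room temperature.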

[6] = biological target: Glucocorticoid receptor (Homo sapiens) (UniProt P04150); test: GR-GFP Redistribution (AID 450;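 active = compounds whose dose series gives a full or clear partial fitted curve of increased nuclear translocation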; note: potency is the fitted concentration of half-maximal effect); details: U2OS GR-GFP nuclear translocation, laser cytometry, 2 h
[7] = biological target: Glucocorticoid receptor (Homo sapiens) (UniProt P04150); test: GR-EFC Redistribution (AID 451; calls by dose curve; note: potency is the fitted concentration of half-maximal effect); details: CHO-K1 GR-EFC translocation, beta-gal luminescence, 2 h
Method in brief: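 CHO-K1 cells expressing nuclear EA and GR-ED fragments of b-gal; compounds titrated up to 46 uM final, 2 h at 37 C. GR nuclear translocation read as complemented b-gal luminescence after 1 h RT detection.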

[8] = biological target: Mitogen-activated protein kinase 10 (Mus musculus) (UniProt Q61831); test: JNK3 AlphaScreen Assay (AID 530); details: JNK3 lysate, c-Jun phosphorylation; series mostly up to 57.1 µM;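 note: kinase came from lysate of stimulated human HepG2 cells; signal reports phosphorylation of biotinylated GST-cJun 1-79 at Ser73 with 10 µM ATP; % is set by controls: 0 for no effect and ±100 for the full control effect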
Method in brief: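 HepG2 lysate (IL-1b/TNFa pre-activated) + biotin-GST-cJun 1-79 + anti-pSer73 cJun; cpd titration, 15 min RT; ATP 10 uM start; Tris pH 7.6, MgCl2, DTT, vanadate; beads in EDTA buffer; AlphaScreen.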

[9] = biological target: 3',5'-cyclic-AMP phosphodiesterase 4B (Homo sapiens) (UniProt Q07343); test: qHTS Assay for Inhibitors of PDE-IV (AID 607; active = well fitted activation curve with a large enough effect in the main read-out, with a control signal flat, not every such curve was filed as active; note: % of control where 0% means no effect); details: HEK293 ACTOne CNG channel cells, membrane potential fluorescence; series mostly up to 22.9 µM
Method in brief: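 ACTOne HEK293 cells carry a modified cAMP-gated CNG channel and express endogenous PDE4; plated 1000 cells/well, compounds up to 22.9 uM final. Membrane-potential dye fluorescence (ex 535/em 590) was read; parental cells received 10 uM forskolin + 100 uM RO 20-1724.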

[10] = biological target: Cytochrome P450 2C9 (Homo sapiens) (UniProt P11712); test: qHTS Assay for Inhibitors and Substrates of Cytochrome P450 2C9 (AID 883; active = well fitted curve in the direction sought with a large enough effect; an effect the other way counts as inactive or inconclusive; note: potency is the fitted concentration of half-maximal effect; nearly all actives have a fitted effect of over 60% in size); details: recombinant CYP2C9, luciferin-H luminescence, 60 min; series mostly up to 57.1 µM
Method in brief: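 10nM CYP2C9 + 100uM Luciferin-H (=KM), 25mM KPO4; cpd 10 min 37C; NADPH regen, 60 min 37C; stop/detect with P450 Glo-Buffer 20 min; luminescence. Norm. to 57uM sulphaphenazole as full inhibition.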

[11] = biological target: Cytochrome P450 3A4 (Homo sapiens) (UniProt P08684); test: qHTS Assay for Activators of Cytochrome P450 3A4 (AID 885; active = well fitted curve in the direction sought with a large enough effect; an effect the other way counts as inactive or inconclusive; note: nearly all actives have a fitted effect of over 65% in size); details: recombinant CYP3A4, Luciferin-PPXE luminescence, 60 min; series mostly up to 57.1 µM
Method in brief: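 CYP3A4 activity: Luciferin-PPXE O-dealkylation, 25uM substrate, 200mM KPO4, RT throughout. Read-out is luciferase luminescence; higher values reflect activation.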

[12] = qHTS Assay for Identification of Small Molecule Agonists for Hypoxia Response Element Signaling Pathway (AID 914; active = well fitted activation curve with a large enough effect in the signal ratio, with a control signal flat, not every such curve was filed as active; the % refers to the signal ratio; note: % of control where 0% means no effect); details: ME-180 (cervical carcinoma) HRE-bla reporter, beta-lactamase ratio, CoCl2, 17 h; hits give high values
Method in brief: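 Positive modulation of EC50 CoCl2-induced hypoxia response element signaling is measured in ME-180 cells with a beta-lactamase reporter. Compounds are titrated, incubation runs 17 hours, and %Activity derives from the blue/green ratio.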

[13] = biological target: Cytochrome P450 2D6 (Homo sapiens) (UniProt P10635); test: qHTS Assay for Inhibitors and Substrates of Cytochrome P450 2D6 (AID 891; active = well fitted curve in the direction sought with a large enough effect; an effect the other way counts as inactive or inconclusive;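 note: luciferin methyl ether substrate demethylated by CYP2D6 with NADPH regeneration; % is set by controls: 0 for no effect and ±100 for the full control effect; nearly all actives have a fitted effect of over 60% in size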); details: recombinant CYP2D6, luciferin-ME EGE luminescence; series mostly up to 11.4 µM
Method in brief: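 Luminescent read-out of luciferin formed by 5 nM human CYP2D6 demethylating 30 uM Luciferin-ME EGE (Km level) over 60 min at room temperature after NADPH regeneration addition. Data normalized to full inhibition by 1.43 uM quinidine.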

[14] = biological target: Cytochrome P450 2C19 (Homo sapiens) (UniProt P33261); test: qHTS Assay for Inhibitors and Substrates of Cytochrome P450 2C19 (AID 899; active = well fitted curve in the direction sought with a large enough effect; an effect the other way counts as inactive or inconclusive; note: nearly all actives have a fitted effect of over 60% in size; note: potency is the fitted concentration of half-maximal effect); details: recombinant CYP2C19, luciferin-H EGE luminescence; series mostly up to 11.4 µM
Method in brief: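 Luminescent read-out of luciferin formed from Luciferin-H EGE (10uM, equal to KM). Enzyme 5nM in 50mM KPO4; compound added, 10 min at 37C, then NADPH regenerating system for 60 min at 37C. Full inhibition defined by 57uM ketoconazole.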

Chain of 3',5'-cyclic-AMP phosphodiesterase 4B (Homo sapiens) (Q07343 whole entry, looked up): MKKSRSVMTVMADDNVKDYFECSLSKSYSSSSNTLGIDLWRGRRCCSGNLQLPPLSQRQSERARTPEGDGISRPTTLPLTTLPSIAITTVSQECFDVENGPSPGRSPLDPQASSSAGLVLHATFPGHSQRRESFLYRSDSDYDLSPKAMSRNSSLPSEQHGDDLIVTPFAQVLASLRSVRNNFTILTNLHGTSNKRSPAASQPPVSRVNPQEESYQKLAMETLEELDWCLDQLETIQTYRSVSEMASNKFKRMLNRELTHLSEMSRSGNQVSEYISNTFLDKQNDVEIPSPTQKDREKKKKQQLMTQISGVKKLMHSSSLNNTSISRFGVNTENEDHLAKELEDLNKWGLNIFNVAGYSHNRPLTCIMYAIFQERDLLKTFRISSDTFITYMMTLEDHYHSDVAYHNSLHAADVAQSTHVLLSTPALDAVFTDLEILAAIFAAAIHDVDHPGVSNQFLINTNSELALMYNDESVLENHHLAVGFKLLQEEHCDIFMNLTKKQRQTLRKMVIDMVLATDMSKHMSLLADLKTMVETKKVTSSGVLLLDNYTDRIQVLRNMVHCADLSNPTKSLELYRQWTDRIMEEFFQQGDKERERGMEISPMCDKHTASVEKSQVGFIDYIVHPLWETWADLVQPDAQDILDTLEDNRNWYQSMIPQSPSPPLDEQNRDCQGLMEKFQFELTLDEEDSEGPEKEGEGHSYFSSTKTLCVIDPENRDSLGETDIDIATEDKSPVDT
Chain of Glucocorticoid receptor (Homo sapiens) (P04150 whole entry, looked up, the tested form may be a part): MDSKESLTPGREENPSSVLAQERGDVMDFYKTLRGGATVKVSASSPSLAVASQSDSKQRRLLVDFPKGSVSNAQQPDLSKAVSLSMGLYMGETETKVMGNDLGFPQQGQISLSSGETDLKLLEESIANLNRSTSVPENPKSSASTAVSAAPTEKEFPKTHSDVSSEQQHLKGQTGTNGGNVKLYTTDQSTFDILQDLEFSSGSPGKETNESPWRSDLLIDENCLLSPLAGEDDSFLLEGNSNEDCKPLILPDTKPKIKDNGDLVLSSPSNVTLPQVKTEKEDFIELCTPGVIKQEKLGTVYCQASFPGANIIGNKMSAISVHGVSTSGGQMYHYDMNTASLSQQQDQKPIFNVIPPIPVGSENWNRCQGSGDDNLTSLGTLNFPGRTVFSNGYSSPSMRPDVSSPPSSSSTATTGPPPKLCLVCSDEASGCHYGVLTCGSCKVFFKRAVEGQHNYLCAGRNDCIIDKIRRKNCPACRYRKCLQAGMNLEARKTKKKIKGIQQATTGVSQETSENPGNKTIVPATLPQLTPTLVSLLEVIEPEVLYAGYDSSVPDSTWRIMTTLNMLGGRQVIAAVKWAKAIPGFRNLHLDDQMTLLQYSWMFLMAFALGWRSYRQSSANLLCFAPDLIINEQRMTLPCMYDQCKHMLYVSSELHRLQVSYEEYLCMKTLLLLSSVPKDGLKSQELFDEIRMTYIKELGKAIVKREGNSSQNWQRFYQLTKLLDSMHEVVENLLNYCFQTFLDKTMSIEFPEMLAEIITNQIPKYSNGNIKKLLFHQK
Chain of Cytochrome P450 1A2 (Homo sapiens) (P05177 whole entry, looked up): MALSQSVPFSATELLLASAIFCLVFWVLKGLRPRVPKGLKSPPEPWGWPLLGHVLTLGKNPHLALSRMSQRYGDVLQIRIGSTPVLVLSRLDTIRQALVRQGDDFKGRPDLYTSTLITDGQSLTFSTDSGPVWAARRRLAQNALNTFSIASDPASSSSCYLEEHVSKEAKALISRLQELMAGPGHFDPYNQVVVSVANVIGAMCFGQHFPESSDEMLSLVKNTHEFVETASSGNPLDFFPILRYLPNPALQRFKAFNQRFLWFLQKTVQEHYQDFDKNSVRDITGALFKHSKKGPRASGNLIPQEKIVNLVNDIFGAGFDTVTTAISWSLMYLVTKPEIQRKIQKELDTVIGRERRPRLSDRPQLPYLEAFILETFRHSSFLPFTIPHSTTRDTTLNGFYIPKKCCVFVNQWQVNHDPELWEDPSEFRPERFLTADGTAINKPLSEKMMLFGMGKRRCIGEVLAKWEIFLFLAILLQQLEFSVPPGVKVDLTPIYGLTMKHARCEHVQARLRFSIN
Chain of Lysosomal acid glucosylceramidase (Homo sapiens) (P04062 whole entry, looked up): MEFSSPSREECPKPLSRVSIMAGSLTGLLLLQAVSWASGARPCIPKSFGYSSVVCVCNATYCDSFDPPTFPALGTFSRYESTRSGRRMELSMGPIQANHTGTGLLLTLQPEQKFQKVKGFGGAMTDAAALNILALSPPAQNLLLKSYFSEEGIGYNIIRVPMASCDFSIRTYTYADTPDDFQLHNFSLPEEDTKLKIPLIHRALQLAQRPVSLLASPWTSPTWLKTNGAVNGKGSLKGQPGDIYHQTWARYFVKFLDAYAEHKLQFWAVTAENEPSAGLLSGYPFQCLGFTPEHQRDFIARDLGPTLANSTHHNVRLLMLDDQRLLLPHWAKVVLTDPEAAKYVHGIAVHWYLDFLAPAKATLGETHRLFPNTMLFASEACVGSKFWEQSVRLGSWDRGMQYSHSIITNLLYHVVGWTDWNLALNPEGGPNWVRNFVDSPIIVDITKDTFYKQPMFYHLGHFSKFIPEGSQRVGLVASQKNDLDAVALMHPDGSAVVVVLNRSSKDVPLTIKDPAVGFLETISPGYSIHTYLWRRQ
Chain of Cytochrome P450 3A4 (Homo sapiens) (P08684 whole entry, looked up): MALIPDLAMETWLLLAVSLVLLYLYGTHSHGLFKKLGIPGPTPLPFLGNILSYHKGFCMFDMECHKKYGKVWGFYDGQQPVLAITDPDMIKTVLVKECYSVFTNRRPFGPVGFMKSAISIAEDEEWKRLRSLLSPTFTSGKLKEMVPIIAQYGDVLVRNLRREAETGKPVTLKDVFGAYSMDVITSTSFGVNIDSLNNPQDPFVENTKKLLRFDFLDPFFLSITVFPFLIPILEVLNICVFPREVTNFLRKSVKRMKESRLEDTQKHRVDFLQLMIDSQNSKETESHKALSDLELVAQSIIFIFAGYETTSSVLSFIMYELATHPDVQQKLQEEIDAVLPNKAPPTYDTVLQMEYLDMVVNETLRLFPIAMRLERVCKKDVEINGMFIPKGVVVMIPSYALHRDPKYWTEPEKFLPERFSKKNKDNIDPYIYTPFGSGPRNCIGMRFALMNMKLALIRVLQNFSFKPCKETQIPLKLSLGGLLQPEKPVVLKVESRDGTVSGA
Chain of Cytochrome P450 2C19 (Homo sapiens) (P33261 whole entry, looked up): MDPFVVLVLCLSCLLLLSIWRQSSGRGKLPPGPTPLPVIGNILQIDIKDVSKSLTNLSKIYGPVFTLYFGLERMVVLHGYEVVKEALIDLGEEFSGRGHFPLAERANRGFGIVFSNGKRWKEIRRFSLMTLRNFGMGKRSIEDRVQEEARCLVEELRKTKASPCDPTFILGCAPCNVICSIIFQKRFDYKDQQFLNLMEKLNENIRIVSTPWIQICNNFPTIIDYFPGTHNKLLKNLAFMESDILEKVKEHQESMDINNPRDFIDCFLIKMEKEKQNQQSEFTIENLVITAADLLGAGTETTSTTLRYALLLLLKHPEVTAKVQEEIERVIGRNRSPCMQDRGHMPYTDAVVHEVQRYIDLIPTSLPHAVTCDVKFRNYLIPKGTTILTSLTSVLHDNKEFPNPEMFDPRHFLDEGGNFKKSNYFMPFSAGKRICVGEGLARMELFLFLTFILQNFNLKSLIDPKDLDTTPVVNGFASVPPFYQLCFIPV
Chain of Cytochrome P450 2C9 (Homo sapiens) (P11712 whole entry, looked up): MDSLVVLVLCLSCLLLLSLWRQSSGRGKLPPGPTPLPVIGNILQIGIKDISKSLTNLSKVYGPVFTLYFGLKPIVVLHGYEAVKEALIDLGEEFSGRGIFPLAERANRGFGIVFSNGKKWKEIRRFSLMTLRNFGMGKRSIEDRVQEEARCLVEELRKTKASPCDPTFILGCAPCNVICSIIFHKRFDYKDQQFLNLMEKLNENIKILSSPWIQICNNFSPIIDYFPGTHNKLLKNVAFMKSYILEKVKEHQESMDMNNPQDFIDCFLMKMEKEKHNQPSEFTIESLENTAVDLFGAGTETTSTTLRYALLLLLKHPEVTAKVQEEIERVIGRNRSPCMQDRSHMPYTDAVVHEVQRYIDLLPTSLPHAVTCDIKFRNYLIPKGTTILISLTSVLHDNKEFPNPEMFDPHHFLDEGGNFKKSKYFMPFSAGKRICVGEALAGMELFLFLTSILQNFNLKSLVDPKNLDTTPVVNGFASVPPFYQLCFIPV
Chain of Cytochrome P450 2D6 (Homo sapiens) (P10635 whole entry, looked up): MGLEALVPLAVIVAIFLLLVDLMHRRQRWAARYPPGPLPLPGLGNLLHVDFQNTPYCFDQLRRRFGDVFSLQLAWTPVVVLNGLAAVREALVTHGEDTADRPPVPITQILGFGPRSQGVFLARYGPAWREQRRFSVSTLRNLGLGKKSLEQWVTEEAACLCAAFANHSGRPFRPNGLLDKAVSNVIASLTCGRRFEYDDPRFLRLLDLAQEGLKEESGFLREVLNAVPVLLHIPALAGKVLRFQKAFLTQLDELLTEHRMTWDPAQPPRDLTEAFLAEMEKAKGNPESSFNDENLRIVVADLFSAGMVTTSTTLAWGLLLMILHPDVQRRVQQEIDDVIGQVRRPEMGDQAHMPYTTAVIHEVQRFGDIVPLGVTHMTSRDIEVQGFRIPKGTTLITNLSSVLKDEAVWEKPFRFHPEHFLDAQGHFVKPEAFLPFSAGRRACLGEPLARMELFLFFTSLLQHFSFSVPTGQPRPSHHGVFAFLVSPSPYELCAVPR

SMILES: O=C(C[C@H](c1ccccc1)c1c(O)c2ccccc2oc1=O)c1ccccc1
- Potency [1]: > 11.4 µM
- activity change, negative = inhibition [2]: 2.29%
- activity change, negative = inhibition [3]: -12.6% [at 2.29 µM]
- activity change, negative = inhibition [4]: 11.4%
- activity, negative = inhibition [5]: -9.56%
- Potency [6]: > 46 µM
- Potency [7]: > 9.22 µM
- activity change, negative = inhibition [8]: -4.41% [at 11.4 µM]
- outcome [9]: inactive
- Potency [10]: 0.631 µM (active)
- activity change, positive = activation [11]: -30.1% [at 11.4 µM]

SMILES: CN(C)CS/C(N)=N/[C@H](O)C(Cl)(Cl)Cl
- Potency [1]: > 11.4 µM
- activity change, negative = inhibition [2]: 1.46%
- activity change, negative = inhibition [3]: 4.1% [at 2.29 µM]
- activity change, negative = inhibition [4]: 23.1%
- activity, negative = inhibition [5]: 3.46%
- Potency [6]: > 46 µM
- Potency [7]: > 9.22 µM
- activity change, negative = inhibition [8]: 3.54% [at 11.4 µM]
- outcome [9]: inactive
- activation [12]: 7.72%

SMILES: N=C(N)n1cc(/C=N\N=C(N)N)cn1
- Potency [1]: > 11.4 µM
- activity change, negative = inhibition [2]: 8.06%
- activity change, negative = inhibition [3]: 7.8% [at 2.29 µM]
- activity change, negative = inhibition [4]: 8.05%
- activity, negative = inhibition [5]: 9.59%
- Potency [6]: > 46 µM
- activity change, negative = inhibition [8]: 6.38% [at 11.4 µM]
- outcome [9]: inactive
- Potency [13]: inactive

SMILES: O=[As](O)(O)c1ccc(N=Nc2ccc(O)cc2)cc1
- Potency [1]: > 11.4 µM
- activity change, negative = inhibition [2]: 3.33%
- Potency [3]: inactive
- activity change, negative = inhibition [4]: 9.82%
- activity, negative = inhibition [5]: 3.63%
- Potency [6]: > 46 µM
- Potency [7]: > 9.22 µM
- activity change, negative = inhibition [8]: -2.48% [at 11.4 µM]
- outcome [9]: inactive
- activation [12]: 5.33%

SMILES: N#CCCCC[N+]12CN3CN(CN(C3)C1)C2
- Potency [1]: > 11.4 µM
- activity change, negative = inhibition [2]: 12.8%
- activity change, negative = inhibition [3]: 15% [at 2.29 µM]
- activity change, negative = inhibition [4]: 5.06%
- activity, negative = inhibition [5]: -17.9%
- Potency [6]: > 46 µM
- activity change, negative = inhibition [8]: 0.429% [at 11.4 µM]
- outcome [9]: inactive

SMILES: CC(C)[C@]1(O)[C@@H](OC(=O)c2ccc[nH]2)[C@]2(O)[C@@]3(C)C[C@@]4(O)O[C@@]5([C@H](O)[C@@H](C)CC[C@]35O)[C@]2(O)[C@]41C
- Potency [1]: > 11.4 µM
- activity change, negative = inhibition [2]: 3.13%
- activity change, negative = inhibition [3]: -17.2% [at 2.29 µM]
- activity change, negative = inhibition [4]: 3.93%
- activity, negative = inhibition [5]: -4.77%
- Potency [6]: > 46 µM
- Potency [7]: > 9.22 µM
- activity change, negative = inhibition [8]: 0.163% [at 11.4 µM]
- outcome [9]: inactive
- activation [12]: 12.8%

SMILES: CCN(CC)CCn1ncc2c(N)ncnc21
- Potency [1]: > 11.4 µM
- activity change, negative = inhibition [2]: 1.87%
- Potency [3]: inactive
- activity change, negative = inhibition [4]: 0.535%
- activity, negative = inhibition [5]: -0.447%
- Potency [6]: > 46 µM
- activity change, negative = inhibition [8]: -1.5% [at 11.4 µM]
- outcome [9]: inactive

SMILES: Cc1nc2ccccc2cc1C[N+]12CN3CN(CN(C3)C1)C2
- Potency [1]: > 11.4 µM
- activity change, negative = inhibition [2]: -8.29%
- Potency [3]: 0.631 µM (active)
- activity change, negative = inhibition [4]: 6.19%
- activity, negative = inhibition [5]: 6.99%
- Potency [6]: > 46 µM
- Potency [7]: > 9.22 µM
- activity change, negative = inhibition [8]: 0.875% [at 11.4 µM]
- outcome [9]: inactive
- activation [12]: 9.32%

SMILES: O=[As](O)(O)c1ccc(N=Nc2ccc([As](=O)(O)O)cc2)cc1
- Potency [1]: > 11.4 µM
- activity change, negative = inhibition [2]: 2.76%
- Potency [3]: inactive
- activity change, negative = inhibition [4]: 2.59%
- activity, negative = inhibition [5]: 4.67%
- Potency [6]: > 46 µM
- activity change, negative = inhibition [8]: 2.69% [at 11.4 µM]
- outcome [9]: inactive

SMILES: O=[As](O)(O)c1ccc2nc3cc([As](=O)(O)O)ccc3nc2c1
- Potency [1]: > 11.4 µM
- activity change, negative = inhibition [2]: 0.372%
- Potency [3]: inactive
- activity change, negative = inhibition [4]: 20.7%
- activity, negative = inhibition [5]: -4.42%
- Potency [6]: > 46 µM
- Potency [7]: > 9.22 µM
- activity change, negative = inhibition [8]: -2.18% [at 11.4 µM]
- outcome [9]: inactive
- Potency [14]: inactive

SMILES: C[C@@H](O)CN(CCN(C[C@@H](C)O)C[C@@H](C)O)C[C@@H](C)O.O=[N+]([O-])O.[Cu]
- Potency [1]: > 11.4 µM
- activity change, negative = inhibition [2]: -0.101%
- Potency [3]: 5.01 µM (active)
- activity change, negative = inhibition [4]: -2.32%
- activity, negative = inhibition [5]: 2.41%
- Potency [6]: > 46 µM
- Potency [7]: > 9.22 µM
- activity change, negative = inhibition [8]: -3.67% [at 11.4 µM]
- outcome [9]: inactive
- Potency [10]: 0.794 µM (active)
- activity change, positive = activation [11]: -36.8% [at 11.4 µM]
- Potency [14]: 0.398 µM (active)
